Here are results for seven molecules from PubChem BioAssay (NCATS).

In experiment [1] the target is Cytochrome P450 3A4 (Homo sapiens) (UniProt P08684). In words: qHTS Assay for Inhibitors and Substrates of Cytochrome P450 3A4 (AID 884). Also: nearly all actives have a fitted effect of over 50% in size. Also: potency is read from the fitted curve at half-maximal effect. The method, boiled down:
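20 nM human CYP3A4 with 25 uM Luciferin-PPXE (at KM) in 200 mM KPO4, preincubated 10 min with compound; NADPH regeneration started a 60 min RT reaction. Luciferin detected by luminescence, normalized to 57 uM ketoconazole as full inhibition.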
In general terms: Quantitative high-throughput screening tests each substance at several concentrations.

Experiment [2] in a line: qHTS Assay for Lipid Storage Modulators (AID 1519; calls by dose curve). The settings on record: Drosophila S3 cells, BODIPY lipid droplet/cell ratio, laser cytometry, cells loaded with oleic acid; for activity change, negative = inhibition: at 57.5 µM (top of the series). The method, boiled down: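 Cells seeded at 5,000 per well were treated with compounds over a concentration series and loaded with oleic acid (400 uM, as added). Lipid droplet fluorescence (488 nm excitation, 500-530 nm channel) was read by laser-scanning cytometry and normalized to 20 uM Triacsin C.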

In experiment [3] the target is Ubiquitin carboxyl-terminal hydrolase 1 (Homo sapiens) (UniProt O94782). In words: Inhibitors of USP1/UAF1: Pilot qHTS (AID 504865).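 Also: rhodamine fluorescence freed from ubiquitin-rhodamine substrate followed over time; top concentration of the series differs between compounds; % is scaled to controls: 0 for no effect and ±100 for the full control effect; nearly all actives have a fitted effect of over 35% in size.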 The method, boiled down: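 In 50mM HEPES pH 7.8 containing 0.5mM EDTA, 1mM TCEP, 0.1 mg/ml BSA and 0.01% Tween-20, 1nM USP1/UAF1 is exposed to compound for 15 min, then Ub-Rho (150nM final) is added and fluorescence is read over time.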

The nature of experiment [4]: Primary qHTS for small molecule stabilizers of the endoplasmic reticulum resident proteome: Secreted ER Calcium Modulated Protein (SERCaMP) assay (AID 1508630). Also: % is scaled to controls: 0 for no effect and ±100 for the full control effect. The essentials:
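GLuc-SERCaMP-expressing SH-SY5Y cells, pretreated 16 h with compound, are challenged with thapsigargin to empty ER calcium stores; after 4 h, coelenterazine is added directly to the medium and luminescence is imaged.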

The target in experiment [5] is Cytochrome P450 1A2 (Homo sapiens) (UniProt P05177). The experiment in a line: p450-cyp1a2 (AID 410; calls by dose curve; also: potency is read from the fitted curve at half-maximal effect). The essentials: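 20nM CYP1A2 with 100uM Luciferin-ME (at Km) in 100mM KPO4; compound preincubated 10 min, NADPH regeneration added, 60 min at room temperature. Luciferin quantified by luminescence after detection reagent; normalized to 57 uM furafylline.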
Experiment [6] in a line: NFAT Signaling Pathway (AID 444; active = well fitted curve in either direction with a large enough effect, not every such curve was filed as active;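 also: carbachol stimulus at about its EC50 of 1 µM final; % is scaled to controls: 0 for no effect and ±100 for the full control effect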). Conditions: Jurkat NFAT-bla M1, carbachol, beta-lactamase ratio, 5 h; at 7.69 µM (top of the series) unless noted. The method, boiled down: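 Jurkat cells carrying an NFAT-driven β-lactamase reporter and co-transfected muscarinic M1 receptor were treated with compound plus carbachol (1 uM final, an EC50 level) for 5 h at 37 °C. CCF4 loading followed for 1 h at RT; 460/530 nm ratio gave %activity.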

The nature of experiment [7]: Stat Signaling Pathway (AID 446; active = well fitted curve in either direction with a large enough effect, not every such curve was filed as active;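 also: ME-180 cervical cancer cells given 40 pM IL-6 alongside compound; SIE-controlled beta-lactamase reporter measured as 460/530 nm FRET emission ratio; % is scaled to controls: 0 for no effect and ±100 for the full control effect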). Conditions: ME-180 SIE beta-lactamase reporter, IL-6 stimulated, 5 h; at 7.69 µM (top of the series) unless noted. The essentials:
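ME-180 cells carrying a SIE-driven beta-lactamase reporter are stimulated with 40 pM IL-6 for 5 h at 37C in the presence of compound. The 460/530 nm FRET substrate ratio is read after 2.5 h at RT. Data are normalised to 300 pM IL-6 and to 125 nM JAK inhibitor controls.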

The target in experiment [8] is Glucocorticoid receptor (Homo sapiens) (UniProt P04150). The experiment in a line: GR-EFC Redistribution (AID 451; calls by dose curve; also: potency is read from the fitted curve at half-maximal effect). Conditions: CHO-K1 GR-EFC translocation, beta-gal luminescence, 2 h. The essentials:
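CHO-K1 cells stably expressing nuclear-localized β-gal enzyme acceptor and GR fused C-terminally to the enzyme donor fragment; ligand-driven nuclear translocation restores β-gal by complementation. Compounds titrated up to 46 uM final, 2 h at 37 °C; luminescence read.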

Experiment [9] deals with Mitogen-activated protein kinase 10 (Mus musculus) (UniProt Q61831). In words: JNK3 AlphaScreen Assay (AID 530; active = well fitted curve in either direction with a large enough effect, not every such curve was filed as active;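 also: kinase came from lysate of stimulated human HepG2 cells; signal reports phosphorylation of biotinylated GST-cJun 1-79 at Ser73 with 10 µM ATP; % is scaled to controls: 0 for no effect and ±100 for the full control effect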). The essentials: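 Inhibitors reduce antibody binding to phosphorylated biotin-cJun, lowering AlphaScreen luminescence. Lysates from HepG2 cells pre-activated by IL-1beta plus TNF-alpha supplied JNK3; compounds were titrated.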
Experiment [10] has as its target 3',5'-cyclic-AMP phosphodiesterase 4B (Homo sapiens) (UniProt Q07343). In words: qHTS Assay for Inhibitors of PDE-IV (AID 607; active = well fitted activation curve with a large enough effect in the main read-out, with a control signal flat, not every such curve was filed as active; also: % of control where 0% means no effect). The essentials: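 HEK293 ACTOne cells with CNG channel (1000/well), endogenous PDE4; membrane potential dye, compounds up to 22.9 uM final. Fluorescence Ex 535/Em 590; RO 20-1724 (100 uM final) as reference.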
Experiment [11] concerns the target Lysosomal acid glucosylceramidase (Homo sapiens) (UniProt P04062). The experiment in a line: Glucocerebrosidase-p2 (AID 348; in the data active = potency below about 10 µM; also: potency is read from the fitted curve at half-maximal effect). Conditions: purified GBA, blue fluorogenic substrate, 40 min. The essentials:
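Compounds titrated from 0.6 nM upwards against 0.2 nM enzyme in pH 5.9 citric acid/KH2PO4, taurocholate, tween-20; blue fluorogenic substrate 80 uM, 40 min room temperature, stopped and read Ex 365/Em 440 for AC50.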

Experiment [12] in a line: AP1 Signaling Pathway (AID 357; active = well fitted curve in either direction with a large enough effect, not every such curve was filed as active). Conditions: ME-180 (cervical carcinoma) AP-1-bla reporter, EGF-induced, beta-lactamase ratio, 5 h; at 7.69 µM (top of the series) unless noted. The essentials: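 AP-1-bla ME-180 cells, Opti-MEM + 0.5% dialyzed FBS, plated overnight 37 °C. Cpd titration + EC50 EGF, 5 h 37 °C. CCF4 2.5 h RT; ex 405, em 460/530 ratio → %activity, AC50.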
Experiment [13] deals with Glucocorticoid receptor (Homo sapiens) (UniProt P04150). In words: GR-GFP Redistribution (AID 450;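 active = compounds whose dose series gives a full or clear partial fitted curve of increased nuclear translocation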; also: potency is read from the fitted curve at half-maximal effect). The settings on record: U2OS GR-GFP nuclear translocation, laser cytometry, 2 h.
Experiment [14] deals with Cytochrome P450 3A4 (Homo sapiens) (UniProt P08684). The experiment in a line: qHTS Assay for Activators of Cytochrome P450 3A4 (AID 885). Also: nearly all actives have a fitted effect of over 65% in size. The essentials: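 Human CYP3A4 (20 nM) with Luciferin-PPXE at 25 uM (its KM) in 200 mM KPO4; 10 min compound preincubation, then NADPH regeneration and 60 min reaction at RT. Luciferin read by luminescence; normalized to 57 uM ketoconazole full inhibition.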

The target of experiment [15] is Rap guanine nucleotide exchange factor 3 (Homo sapiens) (UniProt O95398). The experiment in a line: Confirmatory qHTS for antagonist of cAMP-regulated guanine nucleotide exchange factor 3 (EPAC1) (AID 1645880).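 Also: plate controls were DMSO only for no effect and full effect of the ATA control for full effect; nearly all actives have a fitted effect of over 55% in size.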 The essentials: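 Nucleotide exchange uses 100 nM EPAC1, 250 nM RAP1B-BODIPY-GDP and 50 uM GDP, with compounds in a concentration-titration series. After 5 min at room temperature, fluorescence (480 nm ex/540 nm em) is read every 5 min for 30 min. Data are normalized to control ATA and DMSO.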

Experiment [16] has the same target. In words: Confirmatory qHTS for agonist of cAMP-regulated guanine nucleotide exchange factor 3 (EPAC1) (AID 1645881). Also: nearly all actives have a fitted effect of over 75% in size. Also: potency is read from the fitted curve at half-maximal effect.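 As to activation: EPAC1 catalysed release of BODIPY-GDP from Rap1B seen as fluorescence loss; 100% = effect of cAMP agonist control.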
The target in experiment [17] is Rap guanine nucleotide exchange factor 4 (Homo sapiens) (UniProt Q8WZA2). The experiment in a line: Confirmatory qHTS for agonist of cAMP-regulated guanine nucleotide exchange factor 4 (EPAC2) (AID 1645884).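 Also: nucleotide exchange releases bodipy-GDP from Rap1 and this lowers its fluorescence; nearly all actives have a fitted effect of over 65% in size.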 Also: potency is read from the fitted curve at half-maximal effect.
Experiment [18] shares this target. In words: Confirmatory qHTS for antagonist of cAMP-regulated guanine nucleotide exchange factor 4 (EPAC2) (AID 1645885). Also: % is scaled to controls: 0 for no effect and ±100 for the full control effect; nearly all actives have a fitted effect of over 25% in size.
Experiment [19] addresses Dual specificity protein kinase CLK4 (Homo sapiens) (UniProt Q9HAZ1). In words: qHTS Assay for Inhibitors of CDC-like Kinase 4 (Kinase-Glo Assay) (AID 1770). Also: nearly all actives have a fitted effect of over 65% in size. Also: potency is read from the fitted curve at half-maximal effect. The essentials: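 Substrate mix (RS peptide 100 uM, ATP 1 uM) dispensed, compound pinned in, then Clk4 added to 25 nM final. Incubated 4.5 h at RT; Kinase-Glo reagent added, luminescence read after 5 min.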
The target is the same in experiment [20]. The experiment in a line: qHTS Assay for Inhibitors of CDC-like Kinase 4 (ADP-FP Assay) (AID 1795).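 Also: recombinant human CLK4 phosphorylating RS repeat peptide at 1 µM ATP; % is scaled to controls: 0 for no effect and ±100 for the full control effect; nearly all actives have a fitted effect of over 60% in size.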 The essentials:
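Clk4 6.25 nM; RS peptide 100 uM; ATP 1 uM; 25 mM Tris pH 7.5, 10 mM MgCl2; 1 h reaction. ADP detected via antibody/orange tracer FP displacement; TG003 positive control.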

[21] abbreviates: measured here: cell count channel max response.
Where [22] appears, read: measured here: lipid channel max response.

Inconclusive results are not listed. Activity calls are given as the source filed them. Unless noted, calls follow the shape of the dose curve; as a rule, active = well fitted curve in the direction sought with a large enough effect; inconclusive = small, poorly fitted or top-dose-only effect, or another doubt; inactive = no such curve, though single readings can be large; an effect the other way counts as inactive or inconclusive.

Sequence of Cytochrome P450 1A2 (Homo sapiens) (P05177 whole entry, looked up): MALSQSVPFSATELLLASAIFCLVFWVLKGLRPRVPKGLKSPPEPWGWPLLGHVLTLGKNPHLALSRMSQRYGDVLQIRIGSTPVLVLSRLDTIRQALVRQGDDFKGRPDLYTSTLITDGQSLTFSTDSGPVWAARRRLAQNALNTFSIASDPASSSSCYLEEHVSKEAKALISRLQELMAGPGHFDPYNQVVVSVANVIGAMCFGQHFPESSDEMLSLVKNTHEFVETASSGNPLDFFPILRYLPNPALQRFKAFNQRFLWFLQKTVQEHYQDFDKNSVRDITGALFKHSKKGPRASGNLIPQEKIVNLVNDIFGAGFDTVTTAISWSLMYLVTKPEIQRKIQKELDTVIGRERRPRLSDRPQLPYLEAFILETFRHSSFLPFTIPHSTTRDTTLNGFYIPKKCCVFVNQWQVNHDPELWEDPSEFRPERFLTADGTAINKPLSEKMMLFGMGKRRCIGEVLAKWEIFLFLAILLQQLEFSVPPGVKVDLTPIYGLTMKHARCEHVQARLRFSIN
Sequence of Ubiquitin carboxyl-terminal hydrolase 1 (Homo sapiens) (O94782 whole entry, looked up): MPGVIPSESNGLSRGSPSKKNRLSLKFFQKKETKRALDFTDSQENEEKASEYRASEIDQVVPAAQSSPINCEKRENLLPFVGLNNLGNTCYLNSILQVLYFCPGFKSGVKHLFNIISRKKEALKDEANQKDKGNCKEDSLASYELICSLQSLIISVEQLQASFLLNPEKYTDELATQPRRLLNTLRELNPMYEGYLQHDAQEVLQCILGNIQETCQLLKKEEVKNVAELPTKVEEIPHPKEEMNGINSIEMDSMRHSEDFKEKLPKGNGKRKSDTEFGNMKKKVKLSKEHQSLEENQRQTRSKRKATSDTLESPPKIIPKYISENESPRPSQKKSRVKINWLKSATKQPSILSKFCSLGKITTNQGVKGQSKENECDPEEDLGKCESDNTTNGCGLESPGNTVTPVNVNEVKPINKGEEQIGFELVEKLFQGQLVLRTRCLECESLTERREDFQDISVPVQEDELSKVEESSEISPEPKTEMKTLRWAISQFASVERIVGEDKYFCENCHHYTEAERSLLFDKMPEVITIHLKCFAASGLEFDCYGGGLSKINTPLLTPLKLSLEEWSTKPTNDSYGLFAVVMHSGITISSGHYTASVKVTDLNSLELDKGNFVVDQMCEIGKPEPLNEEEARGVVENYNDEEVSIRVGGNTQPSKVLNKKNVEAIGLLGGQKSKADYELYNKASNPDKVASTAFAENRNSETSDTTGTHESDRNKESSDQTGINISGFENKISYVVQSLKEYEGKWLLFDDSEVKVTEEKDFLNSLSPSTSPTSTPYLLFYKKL
Sequence of Glucocorticoid receptor (Homo sapiens) (P04150 whole entry, looked up, the tested form may be a part): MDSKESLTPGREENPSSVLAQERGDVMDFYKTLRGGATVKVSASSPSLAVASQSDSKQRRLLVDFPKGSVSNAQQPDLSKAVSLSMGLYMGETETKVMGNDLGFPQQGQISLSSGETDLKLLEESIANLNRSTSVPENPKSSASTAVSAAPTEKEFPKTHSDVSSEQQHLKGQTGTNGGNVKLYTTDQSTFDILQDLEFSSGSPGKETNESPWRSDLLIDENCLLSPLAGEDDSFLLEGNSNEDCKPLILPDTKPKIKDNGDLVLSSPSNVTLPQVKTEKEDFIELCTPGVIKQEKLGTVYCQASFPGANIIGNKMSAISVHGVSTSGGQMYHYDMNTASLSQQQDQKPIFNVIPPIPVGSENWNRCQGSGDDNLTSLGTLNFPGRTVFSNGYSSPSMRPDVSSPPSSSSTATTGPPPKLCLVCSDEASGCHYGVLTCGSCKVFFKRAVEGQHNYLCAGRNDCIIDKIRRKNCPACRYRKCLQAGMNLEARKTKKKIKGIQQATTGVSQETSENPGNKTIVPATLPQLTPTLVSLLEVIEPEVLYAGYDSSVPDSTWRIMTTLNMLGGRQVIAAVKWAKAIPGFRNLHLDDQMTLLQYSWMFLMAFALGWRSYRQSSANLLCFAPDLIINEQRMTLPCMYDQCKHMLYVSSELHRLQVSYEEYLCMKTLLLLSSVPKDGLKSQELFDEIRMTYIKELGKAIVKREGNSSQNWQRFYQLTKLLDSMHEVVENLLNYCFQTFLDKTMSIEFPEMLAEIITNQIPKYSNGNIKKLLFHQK
Sequence of Cytochrome P450 3A4 (Homo sapiens) (P08684 whole entry, looked up): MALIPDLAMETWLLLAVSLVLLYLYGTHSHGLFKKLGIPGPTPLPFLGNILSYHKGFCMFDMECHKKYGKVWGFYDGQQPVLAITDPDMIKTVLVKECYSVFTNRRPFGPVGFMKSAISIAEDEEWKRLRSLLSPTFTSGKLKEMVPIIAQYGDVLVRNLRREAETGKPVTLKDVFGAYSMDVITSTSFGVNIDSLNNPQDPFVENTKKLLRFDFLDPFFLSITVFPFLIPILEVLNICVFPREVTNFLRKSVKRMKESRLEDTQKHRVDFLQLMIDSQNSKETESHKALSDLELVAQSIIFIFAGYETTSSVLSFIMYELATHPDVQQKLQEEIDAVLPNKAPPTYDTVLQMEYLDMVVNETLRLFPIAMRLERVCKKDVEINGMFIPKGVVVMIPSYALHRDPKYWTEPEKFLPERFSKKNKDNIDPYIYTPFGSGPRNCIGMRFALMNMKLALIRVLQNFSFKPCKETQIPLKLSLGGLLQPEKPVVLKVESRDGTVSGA
Sequence of Rap guanine nucleotide exchange factor 4 (Homo sapiens) (Q8WZA2 whole entry, looked up): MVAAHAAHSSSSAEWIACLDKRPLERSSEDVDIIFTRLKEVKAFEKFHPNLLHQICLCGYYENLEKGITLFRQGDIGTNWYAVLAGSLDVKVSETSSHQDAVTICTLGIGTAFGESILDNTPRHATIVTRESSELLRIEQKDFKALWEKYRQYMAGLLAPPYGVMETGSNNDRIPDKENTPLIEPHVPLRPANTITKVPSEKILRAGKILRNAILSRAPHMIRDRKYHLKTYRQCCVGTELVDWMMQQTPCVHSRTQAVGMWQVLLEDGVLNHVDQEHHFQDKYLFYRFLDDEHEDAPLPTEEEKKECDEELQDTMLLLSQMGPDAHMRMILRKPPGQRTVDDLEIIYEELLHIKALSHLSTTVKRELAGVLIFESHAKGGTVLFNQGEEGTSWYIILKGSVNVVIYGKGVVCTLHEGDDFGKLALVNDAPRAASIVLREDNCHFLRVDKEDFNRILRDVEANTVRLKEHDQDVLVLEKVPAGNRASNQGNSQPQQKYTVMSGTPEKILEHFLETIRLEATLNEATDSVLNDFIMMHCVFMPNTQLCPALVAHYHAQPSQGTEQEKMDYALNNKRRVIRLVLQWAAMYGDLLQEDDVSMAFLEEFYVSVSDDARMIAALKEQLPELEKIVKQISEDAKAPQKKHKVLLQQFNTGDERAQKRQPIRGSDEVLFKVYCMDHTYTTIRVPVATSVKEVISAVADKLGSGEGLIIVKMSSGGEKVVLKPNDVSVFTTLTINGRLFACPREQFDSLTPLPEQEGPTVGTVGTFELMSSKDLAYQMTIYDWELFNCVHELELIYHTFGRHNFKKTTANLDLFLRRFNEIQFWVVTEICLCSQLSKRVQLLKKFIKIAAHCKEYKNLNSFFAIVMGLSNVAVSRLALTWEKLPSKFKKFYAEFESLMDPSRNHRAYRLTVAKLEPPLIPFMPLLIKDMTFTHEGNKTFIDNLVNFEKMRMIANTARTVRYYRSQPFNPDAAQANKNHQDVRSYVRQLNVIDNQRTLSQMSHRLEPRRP
Sequence of Lysosomal acid glucosylceramidase (Homo sapiens) (P04062 whole entry, looked up): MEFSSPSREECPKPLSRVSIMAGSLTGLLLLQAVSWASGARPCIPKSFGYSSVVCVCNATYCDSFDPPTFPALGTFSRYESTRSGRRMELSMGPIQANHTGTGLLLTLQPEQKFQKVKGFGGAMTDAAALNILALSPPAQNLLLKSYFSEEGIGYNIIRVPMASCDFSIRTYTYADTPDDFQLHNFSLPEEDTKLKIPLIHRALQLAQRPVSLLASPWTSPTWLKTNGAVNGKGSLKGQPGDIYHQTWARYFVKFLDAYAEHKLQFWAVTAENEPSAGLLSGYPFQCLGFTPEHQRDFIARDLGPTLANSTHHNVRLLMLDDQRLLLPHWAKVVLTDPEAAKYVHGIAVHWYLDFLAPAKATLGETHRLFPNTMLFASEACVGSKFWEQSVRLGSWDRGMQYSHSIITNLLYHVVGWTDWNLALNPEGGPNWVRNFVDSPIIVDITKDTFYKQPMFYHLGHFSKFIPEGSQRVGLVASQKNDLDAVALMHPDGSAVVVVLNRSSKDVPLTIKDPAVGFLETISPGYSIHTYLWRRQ
Sequence of Rap guanine nucleotide exchange factor 3 (Homo sapiens) (O95398 whole entry, looked up): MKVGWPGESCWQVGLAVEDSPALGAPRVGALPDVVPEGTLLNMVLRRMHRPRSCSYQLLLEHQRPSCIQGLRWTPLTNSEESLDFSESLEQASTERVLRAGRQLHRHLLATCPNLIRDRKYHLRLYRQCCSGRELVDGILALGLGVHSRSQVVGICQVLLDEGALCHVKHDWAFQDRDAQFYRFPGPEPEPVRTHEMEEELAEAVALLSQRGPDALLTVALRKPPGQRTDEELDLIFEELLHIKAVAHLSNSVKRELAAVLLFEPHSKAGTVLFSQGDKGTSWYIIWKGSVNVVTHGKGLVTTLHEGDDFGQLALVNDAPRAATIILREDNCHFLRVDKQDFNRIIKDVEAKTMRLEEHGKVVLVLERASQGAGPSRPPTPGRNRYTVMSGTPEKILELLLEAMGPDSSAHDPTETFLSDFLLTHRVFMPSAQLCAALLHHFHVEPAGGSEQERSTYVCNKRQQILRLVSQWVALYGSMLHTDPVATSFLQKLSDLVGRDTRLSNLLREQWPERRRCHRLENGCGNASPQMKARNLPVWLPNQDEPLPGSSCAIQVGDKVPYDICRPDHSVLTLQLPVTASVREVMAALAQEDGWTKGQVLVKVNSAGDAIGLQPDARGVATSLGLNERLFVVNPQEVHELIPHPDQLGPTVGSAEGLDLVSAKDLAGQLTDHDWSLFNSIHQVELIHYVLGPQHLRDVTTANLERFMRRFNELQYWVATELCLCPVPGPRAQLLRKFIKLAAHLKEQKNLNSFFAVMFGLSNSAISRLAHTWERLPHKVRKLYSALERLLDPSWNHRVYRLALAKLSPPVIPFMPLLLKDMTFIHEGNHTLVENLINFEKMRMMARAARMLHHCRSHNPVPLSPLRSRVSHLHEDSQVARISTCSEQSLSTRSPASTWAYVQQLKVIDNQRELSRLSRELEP

For the molecule `O=C(O)c1cc(=O)c2cccc(O)c2[nH]1`, the Potency entry in experiment [1] and in [3] was “inactive” in each case. Also, in experiment [2], the activity change, negative = inhibition was 14.6% (inactive). Moreover, the results for the max response in experiment [2] (setting [21]) and in experiment [2] (setting [22]) were 27.2% and 50.3%, respectively. Besides, the result in experiment [4] was inactive.

Take `COCC(=O)N1CCC2(CC1)CCN(c1ncccn1)CC2`: the Potency result in experiment [5], in experiment [9] and in experiment [10] was “inactive” each time. The activity change, negative = inhibition was 16.6% (inactive) in [6] and 3.55% (inactive) in [2]. Further, the activity, negative = inhibition in experiment [7] is -0.157% (inactive). The Potency in experiment [8] is > 46 µM (inactive). For the same molecule, the results for the max response in [2] (setting [21]) and in experiment [2] (setting [22]) were 11.8% and 17.5%, respectively. The outcome in experiment [4] was inactive.

On to `COCCn1c(=O)c(-c2ccc(OC)cc2)nc2cnc(Nc3cccc(OC)c3)nc21`, for which the Potency in [11] is > 11.4 µM (inactive); in [5], 10 µM (active); in experiment [13], > 9.22 µM (inactive); in experiment [8], > 46 µM (inactive); in [16], 70.6 µM (active); in [17], 70.6 µM (active). For the same molecule, the activity change, negative = inhibition was -2.99% (inactive) in [12] and -5.57% (inactive) in experiment [6]. In experiment [7], the activity, negative = inhibition is 3.6% (inactive). Moreover, the Potency result in experiment [9], in [10], in experiment [14], in experiment [15] and in experiment [18] was “inactive” throughout. Besides, in experiment [4], the outcome was inactive.

Regarding `COc1ccc2[nH]cc(CCNc3nc(-c4cccc(C#N)c4)nc4ccccc34)c2c1`, the Potency in experiment [13] was > 46 µM (inactive); in experiment [8], > 46 µM (inactive); in experiment [19], 22.4 µM (active). Further, the Potency result in [9], in [10], in experiment [20], in experiment [3], in [15] and in [16] was “inactive” throughout. Also, the Potency entry in [17] and in experiment [18] was “inactive” throughout. Further, the outcome in experiment [4] was inactive.

As to `OC[C@H]1O[C@@H](n2cnc3c(NCc4ccco4)ncnc32)[C@H](O)[C@@H]1O`, the Potency result in experiment [1] is “inactive”. In addition, the activity change, negative = inhibition in [2] was -9.06% (inactive). For the same molecule, the figures for the max response in experiment [2] (setting [21]) and in [2] (setting [22]) were -12.6% and -19.8%, respectively. In addition, the outcome in [4] was inactive.

For `CN(C)c1ncc2nc(-c3ccc(F)cc3)c(=O)n(-c3ccccc3)c2n1`, the Potency in experiment [11] is > 11.4 µM (inactive); in experiment [13] it was > 9.22 µM (inactive); in experiment [8], > 46 µM (inactive). Further, the activity change, negative = inhibition in [12] is -8.28% (inactive); in [6] it was 20.7% (inactive). In addition, in [7], the activity, negative = inhibition is 28.3% (inactive). The Potency entry in experiment [9], in [19], in experiment [20], in experiment [3], in experiment [15] and in [16] was “inactive” throughout. The Potency result in experiment [17] and in experiment [18] was “inactive” in each case. For the same molecule, the result in [4] was inactive.

For the molecule `COc1ccc(CNc2ncnc3ccc(-c4c(C)noc4C)cc23)c(OC)c1`, the Potency in [11] was > 11.4 µM (inactive); in experiment [5], 15.8 µM (active); in experiment [13], > 46 µM (inactive); in [8] it was > 46 µM (inactive); in experiment [1] it was 3.16 µM (active); in [19] it was 10 µM (active). In addition, the Potency result in [9], in experiment [14], in [20], in experiment [3], in experiment [15] and in experiment [16] was “inactive” each time. Also, the Potency entry in experiment [17] and in experiment [18] was “inactive” in each case. Further, in [4], the outcome was inactive.
